From PubChem BioAssay (NCATS)
“And” between values parts separate entries of the source, which are not always exact repeats. Equal values may be shown once. Records with an inconclusive call do not appear. The source made the active and inactive calls. Calls come from the whole dose curve; as a rule, active = well fitted curve in the direction sought with a large enough effect; inconclusive = small, poorly fitted or top-dose-only effect, or another doubt; inactive = no such curve, though single readings can be large; an effect the other way counts as inactive or inconclusive.

Tests used:
[1] = qHTS of pediatric cancer cell lines to identify multiple opportunities for drug repurposing: Primary screen for Rh41 cells (AID 1347108); note: nearly all actives have a fitted effect of over 70% in size
Summary of the method: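 Cells seeded at 500-1,000 cells/well in growth media, rested 5 hours at 37 degrees C, 5% CO2, then dosed; MIPE compounds at 11-point (from 0.78 nM) and NPC at 8-point (from 0.59 nM) final concentrations. Viability by CellTiter-Glo luminescence after 48 hours.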

[2] = qHTS of pediatric cancer cell lines to identify multiple opportunities for drug repurposing: Confirmatory screen for A673 cells (AID 1347110);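 note: cells exposed to compound for 48 h before the viability read; nearly all actives have a fitted effect of over 65% in size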
Summary of the method: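 qHTS titration format: primary MIPE 0.78 nM-46 µM (11 pts), NPC 0.59 nM-46 µM; confirmation 11 pts. 48 h, CTG luminescence.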

[3] = qHTS of pediatric cancer cell lines to identify multiple opportunities for drug repurposing: Confirmatory screen for SK-N-MC cells (AID 1347111);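 note: cells exposed to compound for 48 h before the readout; nearly all actives have a fitted effect of over 70% in size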
Summary of the method: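 Seed 500-1,000 cells/well; rest 5 h at 37 degrees C. Pin-transfer compounds, 11-point titration. Incubate 48 h. Add CellTiter-Glo, 15 min RT, read luminescence.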

[4] = qHTS of pediatric cancer cell lines to identify multiple opportunities for drug repurposing: Confirmatory screen for LAN-5 cells (AID 1347113); note: nearly all actives have a fitted effect of over 65% in size
Summary of the method: (§1)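 Cells (500-1,000/well) rested 5 h, then received compounds for 48 h; metabolically active cells were measured by CellTiter-Glo luminescence. Final concentrations spanned up to 46 µM (MIPE, 11-point) or 0.59 nM-46 µM (NPC, 8-point) in primary screens, 11-point in follow-ups.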

[5] = qHTS of pediatric cancer cell lines to identify multiple opportunities for drug repurposing: Confirmatory screen for NB-EBc1 cells (AID 1347115);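 note: cells exposed to compound for 48 h before the viability read; nearly all actives have a fitted effect of over 45% in size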
Summary of the method: as §1

[6] = qHTS of pediatric cancer cell lines to identify multiple opportunities for drug repurposing: Confirmatory screen for SJ-GBM2 cells (AID 1347116); note: nearly all actives have a fitted effect of over 60% in size
Summary of the method: (§2)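 Viability measured as metabolically active cells via CellTiter-Glo luminescence following 48 hours of compound exposure, 11-point dilutions in confirmatory testing. 500-1,000 cells/well plated 5 hours before dosing; controls were DMSO and 2.3 µM bortezomib.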

[7] = qHTS of pediatric cancer cell lines to identify multiple opportunities for drug repurposing: Confirmatory screen for BT-37 cells (AID 1347117); note: nearly all actives have a fitted effect of over 55% in size
Summary of the method: as §1

[8] = qHTS of pediatric cancer cell lines to identify multiple opportunities for drug repurposing: Confirmatory screen for TC32 cells (AID 1347118);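 note: cells exposed to compound for 48 h before the read; nearly all actives have a fitted effect of over 65% in size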
Summary of the method: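 TC32 cells, 500-1,000/well in growth medium, compound-treated 48 h at 37 °C; viability from CellTiter-Glo luminescence. Primary screen: MIPE 11-point (0.78 nM–46 µM final), NPC 8-point (0.59 nM–46 µM final); confirmatory at 11-point dilutions.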

[9] = qHTS of pediatric cancer cell lines to identify multiple opportunities for drug repurposing: Confirmatory screen for DAOY cells (AID 1347114); note: nearly all actives have a fitted effect of over 65% in size
Summary of the method: as §2

[10] = qHTS of pediatric cancer cell lines to identify multiple opportunities for drug repurposing: Confirmatory screen for MG 63 (6-TG R) cells (AID 1347119); note: nearly all actives have a fitted effect of over 55% in size
Summary of the method: as §1

Measured: Potency
Potency is the fitted concentration of half-maximal effect.

CN(C)C(=S)SSC(=S)N(C)C
active: [1] 0.211 µM | [2] 0.329 µM | [3] 0.928 µM | [4] 185 nM | [5] 0.928 µM | [6] 8.27 µM | [7] 1.04 µM | [8] 1.04 µM

C[C@@H]1C[C@@H]([C@H](O)CC2CC(=O)NC(=O)C2)C(=O)[C@@H](C)C1
inactive: [9]
active: [1] 4.69 µM | [2] 1.65 µM | [3] 928 nM and 1.31 µM | [4] 928 nM and 2.61 µM | [6] 2.33 µM | [7] 1.04 µM and 1.17 µM | [8] 465 nM and 522 nM

C[C@]12CC[C@H]3[C@@H](CC=C4C[C@@H](O)CC[C@@]43C)[C@@H]1CC[C@@H]2O
inactive: [1]

ClC1=C(Cl)C2(Cl)C(CBr)CC1(Cl)C2(Cl)Cl (centres undefined)
active: [3] 10.4 µM
not listed: [2] | [8]
inactive: all other assays above

COc1ccc(C(=O)N2CCCC2=O)cc1
active: [8] 14.7 µM | [10] 29.3 µM
inactive: [1] | [2] | [9]

COc1ccc2c(C(=O)c3ccc(Cl)cc3)c(C)n(CC(=O)O)c2c1
active: [2] 7.37 µM | [3] 10.4 µM | [8] 16.5 µM
not listed: [1]
inactive: all other assays above

CN1[C@@H]2CC[C@H]1CC(OC(=O)c1cc(Cl)cc(Cl)c1)C2 (some centres undefined)
not listed: [7] | [9]
inactive: all other assays above

CC[n+]1c(-c2ccccc2)c2cc(N)ccc2c2ccc(N)cc21
active: [1] 3.35 µM | [2] 3.29 µM | [3] 2.08 µM | [4] 928 nM | [9] 13.1 µM | [5] 5.22 µM | [6] 3.69 µM | [7] 1.04 µM | [8] 1.17 µM | [10] 5.85 µM

CC(C)NCC(O)c1ccc(N)c(C#N)c1 (centres undefined)
inactive: [1]

CCc1ccc(C2CCNCC2)cc1
not listed: [6] | [8]
inactive: all other assays above

C[C@@H]1O[C@@H](O[C@@H]2C=C3CC[C@@H]4[C@H](CC[C@]5(C)[C@@H](c6ccc(=O)oc6)CC[C@]45O)[C@@]3(C)CC2)[C@H](O)[C@H](O)[C@H]1O
active: [2] 0.0585 µM | [3] 0.0293 µM | [4] 58.5 nM | [5] 0.0293 µM | [6] 0.0465 µM | [7] 0.0147 µM | [8] 0.0233 µM | [10] 0.0083 µM

CCC1(c2cccc(O)c2)CCCCN(C)C1 (centres undefined)
inactive: [1]

O=C(CCCCl)c1ccc(F)cc1
inactive: [1]

O=C(O)Cc1ccccc1
inactive: [1] | [2] | [4] | [9] | [5]

CN1C(=O)CN=C(c2ccccc2)c2cc([N+](=O)[O-])ccc21
inactive: [1]

O=C(CBr)Nc1ccc(Cl)cc1C(=O)c1ccccc1F
inactive: [1]

CN1CCc2cc(Cl)c(O)cc2[C@H]2c3ccccc3CC[C@@H]21
inactive: [1]

C[C@]12C=CC(=O)C=C1CC[C@@H]1[C@@H]2CC[C@@]2(C)[C@H]1CC[C@]2(C)O
inactive: [1]

CCCOC(=O)Cc1ccc(OCC(=O)N(CC)CC)c(OC)c1
inactive: [1]

CCCCCCCCCCCC[N+](C)(C)CCOc1ccccc1
active: [1] 16.8 µM | [2] 8.27 µM | [3] 7.37 µM | [4] 14700 nM | [9] 18.5 µM | [7] 20.8 µM | [8] 7.37 µM | [10] 20.8 µM

CC(CC(C#N)(c1ccccc1)c1ccccc1)N(C)C (centres undefined)
inactive: [1]

CCOC(=O)C1(c2ccccc2)CCN(CCc2ccc(N)cc2)CC1
inactive: [1]

Sc1ccccc1Cl
inactive: [1]

CCOP(=S)(OCC)O/N=C(\C#N)c1ccccc1
inactive: [1]

COCC(=O)N(c1c(C)cccc1C)C(C)C(=O)OC (centres undefined)
inactive: [1]

C=CCN1CC[C@]23CCCC[C@H]2[C@H]1Cc1ccc(O)cc13
inactive: [1]

COP(=S)(OC)Oc1ccc(Sc2ccc(OP(=S)(OC)OC)cc2)cc1
inactive: [1]

COC(=O)C1=CCCN(C)C1
active: [3] 18.5 µM | [8] 10.4 µM
not listed: [4]
inactive: all other assays above

CCCCCCCCC(=O)NCc1ccc(O)c(OC)c1
active: [8] 5.22 µM
not listed: [3]
inactive: all other assays above
